Experimental findings from PubChem BioAssay are described below.

In assay [1] the target is ATP-dependent translocase ABCB1 (Homo sapiens) (UniProt P08183). Put plainly: P-glycoprotein substrate transport blockade – cell-based (AID 377; in the data active = fluorescence slope change above about 50%). As to conditions: MDR1-expressing cells, fluorescent substrate accumulation slope; stronger effect = higher value; concentration not given here.
Assay [2] is described as follows: P. berghei load reduction in hepatocytes – cell-based, HepG2, luciferase luminescence, HepG2 viability, primary screen (AID 624349).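 Also: 100% = mean of DMSO negative control wells on the same plate.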 Particulars: P. berghei liver stage in HepG2, luciferase luminescence, concentration not given here; parasite load remaining: stronger effect = lower value; viability: measured here: HepG2 viability without parasites.
Assay [3] in a line: Wnt pathway potentiators raising nuclear beta-catenin – imaging, WNT3A-conditioned medium, mouse C2C12, NPC library, primary screen (AID 1117326; in the data active = nuclear beta-catenin stimulation mostly above about 4.2%, no sharp cut-off; inactive = mostly below about 10%). As to conditions: stronger effect = higher value.
The nature of assay [4]: stimulators of insulin release from INS-1E, primary screen, cell-based, 5 mM glucose, NPC library (AID 1117329;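 active = compound raises insulin release from rat beta cells at 5 mM glucose, no numeric limit stated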). Particulars: rat INS-1E insulin secretion, at 10 µM, stronger effect = higher value.
Assay [5] can be described thus: growth inhibition of GSK3B-pretreated HCT116 cells – cell-based, CellTiter-Glo, 0.2 to 20 µM (AID 1117336;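 active = compounds lowering colon cancer cell viability after pretreatment blocking the GSK3B kinase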). Particulars: HCT116 viability after GSK3B inhibitor, at 20 µM, stronger effect = higher value.
Assay [6] in a line: inhibition of endothelial tube formation, primary screen, imaging, VEGF stimulated, CD31 staining, tube area, NPC library (AID 1117340;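 active = compound that reduces growth-factor-driven endothelial tube area in a mixed cell culture, no cutoff stated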). As to conditions: VEGF-stimulated ADSC/ECFC co-culture, at 10 µM, stronger effect = higher value.
The nature of assay [7]: GLP1 release stimulators, primary, NCI-H716, NPC library (AID 1117341;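 active = compound raises GLP1 secretion from the human gut endocrine cells, with no numeric limit stated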). As to conditions: NCI-H716 cells, at 10 µM, stronger effect = higher value.
Assay [8] is described as follows: HCT116 colon cancer cell growth inhibition, primary screen, CellTiter-Glo luminescence, NPC library (AID 1117342;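 active = compounds that lower survival of HCT116 colon cancer cells in the luminescence readout, no numeric limit stated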). As to conditions: at 20 µM (top of the series).
Assay [9] can be described thus: reduced SW480 viability measured with CellTiter-Glo, NPC library, primary (AID 1117343;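 active = compounds that lower viability of the colon cancer cells in the luminescence readout, with no numeric limit stated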). Particulars: CellTiter-Glo luminescence; at 20 µM (top of the series) unless noted.
A short description of assay [10]: NPC library primary testing for decreased DLD-1 cell viability via CellTiter-Glo (AID 1117346;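 active = compounds that lower survival of DLD-1 colon cancer cells in the luminescence readout, no cutoff given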). Particulars: DLD-1 viability, CellTiter-Glo luminescence; at 20 µM (top of the series).
Assay [11] in a line: viability loss with induced miR-34 in A549 – imaging, A549 dox-inducible miR-34, nuclei and caspase counts, primary screen (AID 1347080;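 active = compounds whose cell count with miR-34 switched on is under 0.7 times the count with it off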). As to conditions: A549 miR-34 inducible, Hoechst nuclei count, 48 h.
Assay [12] can be described thus: MELAS cybrid and Rieske KO viability enhancers – cell-based, MELAS cybrids, Rieske KO mouse fibroblasts, CellTiter-Glo, primary screen (AID 1508586;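 active = mean z-score across replicates of 1.96 or higher in either the MELAS or the Rieske mutant cell line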;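 also: z relative to plate mean and SD of compound and empty wells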). As to conditions: low glucose.
Assay [13] deals with Mitogen-activated protein kinase 7 (Homo sapiens) (UniProt Q13164). In words: Gal4-ERK5 driven luciferase induction – cell-based, HTS, primary screen (AID 1508626;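 active = luciferase signal above three times the same-plate solvent-only control wells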;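 also: luciferase driven by Gal4-ERK5 fusion binding five Gal4 sites before minimal TATA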). As to conditions: HeLa Gal4-ERK5 transactivation, 18 h, at 5 µM, stronger effect = higher value.
Chain of Mitogen-activated protein kinase 7 (Homo sapiens) (Q13164 whole entry, looked up, the tested form may be a part): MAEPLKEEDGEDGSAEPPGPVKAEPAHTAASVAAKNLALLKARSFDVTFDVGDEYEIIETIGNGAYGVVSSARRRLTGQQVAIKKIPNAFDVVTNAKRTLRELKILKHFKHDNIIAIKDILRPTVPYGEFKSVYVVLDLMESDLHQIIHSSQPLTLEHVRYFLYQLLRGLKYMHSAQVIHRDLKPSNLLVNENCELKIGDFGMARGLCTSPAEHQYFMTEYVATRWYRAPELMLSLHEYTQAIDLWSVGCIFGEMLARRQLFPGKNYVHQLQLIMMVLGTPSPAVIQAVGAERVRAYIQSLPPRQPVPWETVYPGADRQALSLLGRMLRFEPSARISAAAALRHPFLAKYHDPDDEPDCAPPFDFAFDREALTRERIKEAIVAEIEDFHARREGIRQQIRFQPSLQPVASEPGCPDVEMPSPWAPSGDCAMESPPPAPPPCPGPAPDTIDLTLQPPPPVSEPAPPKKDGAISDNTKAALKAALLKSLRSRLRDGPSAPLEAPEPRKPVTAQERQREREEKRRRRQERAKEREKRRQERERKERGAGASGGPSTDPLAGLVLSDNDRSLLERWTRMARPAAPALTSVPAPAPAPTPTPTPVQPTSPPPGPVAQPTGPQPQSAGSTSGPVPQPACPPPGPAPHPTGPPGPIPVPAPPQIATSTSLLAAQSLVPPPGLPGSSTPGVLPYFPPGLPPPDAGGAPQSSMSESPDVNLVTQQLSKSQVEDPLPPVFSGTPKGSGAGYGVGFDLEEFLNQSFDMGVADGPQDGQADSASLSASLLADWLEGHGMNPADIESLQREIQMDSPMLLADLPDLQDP
Assay [14] can be described thus: compounds altering viability of human ES cells (AID 493140; call rule not given here;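 also: cells exposed to compounds for four days before counting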). As to conditions: human embryonic stem cell survival screen; stronger effect = higher value.
In assay [15] the target is NAD(+) hydrolase SARM1 (Homo sapiens) (UniProt Q6SZW1). In words: blocking NAD cleavage by SARM1 SAM-TIR – cell lysate, NAD-Glo luminescence (AID 1508614;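 active = compound whose remaining NAD level is above about 45 nM, limit read from the data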;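 also: higher remaining NAD means stronger inhibition of SARM1 NADase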). Particulars: SAM-TIR HEK293T lysate NADase, at 1 µM, stronger effect = higher value.
Chain of NAD(+) hydrolase SARM1 (Homo sapiens) (Q6SZW1 whole entry, looked up): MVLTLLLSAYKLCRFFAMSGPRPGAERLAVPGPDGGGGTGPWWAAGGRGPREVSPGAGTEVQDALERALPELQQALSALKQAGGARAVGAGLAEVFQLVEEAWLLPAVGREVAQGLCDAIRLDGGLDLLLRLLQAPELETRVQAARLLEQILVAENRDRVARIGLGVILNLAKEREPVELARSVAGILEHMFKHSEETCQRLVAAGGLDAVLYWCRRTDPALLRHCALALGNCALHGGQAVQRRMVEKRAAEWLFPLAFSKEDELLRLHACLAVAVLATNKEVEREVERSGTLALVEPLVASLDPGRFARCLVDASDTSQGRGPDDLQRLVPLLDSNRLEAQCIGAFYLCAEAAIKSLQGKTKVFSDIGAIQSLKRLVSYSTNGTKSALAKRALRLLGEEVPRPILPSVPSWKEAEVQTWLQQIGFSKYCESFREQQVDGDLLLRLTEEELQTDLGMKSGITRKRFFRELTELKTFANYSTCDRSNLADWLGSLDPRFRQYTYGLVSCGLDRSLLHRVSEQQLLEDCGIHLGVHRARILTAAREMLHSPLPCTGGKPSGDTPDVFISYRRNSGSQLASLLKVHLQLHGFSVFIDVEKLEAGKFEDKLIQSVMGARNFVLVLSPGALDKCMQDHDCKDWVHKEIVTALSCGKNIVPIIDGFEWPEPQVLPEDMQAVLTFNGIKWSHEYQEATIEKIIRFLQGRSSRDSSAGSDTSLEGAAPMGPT
Assay [16] in a line: galactose survival enhancers in mitochondrial complex I cybrids – cell-based, galactose medium, ATP luminescence, primary screen (AID 1645843;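 active = z-score of at least 1.8 in each of two replicates, scored against plate mean and spread of sample wells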;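 also: positive z means more ATP and so rescue of galactose-driven cybrid death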). Particulars: complex I mutant cybrid cells, 72 h, stronger effect = higher value.
The mark [17] stands for this setting: stronger effect = lower value, cell number ratio, induced over uninduced.
Where [18] appears, read: measured here: relative caspase fold change +Dox/-Dox.
Setting [19] is: measured here: total cells with miR-34 induction, stronger effect = lower value.
Where [20] appears, read: measured here: total cells without miR-34 induction.
[21] abbreviates: MELAS cybrid survival, CellTiter-Glo 48 h, stronger effect = higher value.
Where [22] appears, read: Rieske KO mouse fibroblast survival, CellTiter-Glo 72 h.

Several values for one entry are separate records, joined by “and”; a condition that tells them apart may be missing. Equal values may be shown once. Inconclusive results are not listed. Activity calls are given as the source filed them. Rule as the data show it, unless noted: active = parasite load remaining mostly below about 12% (no sharp cut-off); inactive = mostly above about 10%.

Chain of ATP-dependent translocase ABCB1 (Homo sapiens) (P08183 whole entry, looked up): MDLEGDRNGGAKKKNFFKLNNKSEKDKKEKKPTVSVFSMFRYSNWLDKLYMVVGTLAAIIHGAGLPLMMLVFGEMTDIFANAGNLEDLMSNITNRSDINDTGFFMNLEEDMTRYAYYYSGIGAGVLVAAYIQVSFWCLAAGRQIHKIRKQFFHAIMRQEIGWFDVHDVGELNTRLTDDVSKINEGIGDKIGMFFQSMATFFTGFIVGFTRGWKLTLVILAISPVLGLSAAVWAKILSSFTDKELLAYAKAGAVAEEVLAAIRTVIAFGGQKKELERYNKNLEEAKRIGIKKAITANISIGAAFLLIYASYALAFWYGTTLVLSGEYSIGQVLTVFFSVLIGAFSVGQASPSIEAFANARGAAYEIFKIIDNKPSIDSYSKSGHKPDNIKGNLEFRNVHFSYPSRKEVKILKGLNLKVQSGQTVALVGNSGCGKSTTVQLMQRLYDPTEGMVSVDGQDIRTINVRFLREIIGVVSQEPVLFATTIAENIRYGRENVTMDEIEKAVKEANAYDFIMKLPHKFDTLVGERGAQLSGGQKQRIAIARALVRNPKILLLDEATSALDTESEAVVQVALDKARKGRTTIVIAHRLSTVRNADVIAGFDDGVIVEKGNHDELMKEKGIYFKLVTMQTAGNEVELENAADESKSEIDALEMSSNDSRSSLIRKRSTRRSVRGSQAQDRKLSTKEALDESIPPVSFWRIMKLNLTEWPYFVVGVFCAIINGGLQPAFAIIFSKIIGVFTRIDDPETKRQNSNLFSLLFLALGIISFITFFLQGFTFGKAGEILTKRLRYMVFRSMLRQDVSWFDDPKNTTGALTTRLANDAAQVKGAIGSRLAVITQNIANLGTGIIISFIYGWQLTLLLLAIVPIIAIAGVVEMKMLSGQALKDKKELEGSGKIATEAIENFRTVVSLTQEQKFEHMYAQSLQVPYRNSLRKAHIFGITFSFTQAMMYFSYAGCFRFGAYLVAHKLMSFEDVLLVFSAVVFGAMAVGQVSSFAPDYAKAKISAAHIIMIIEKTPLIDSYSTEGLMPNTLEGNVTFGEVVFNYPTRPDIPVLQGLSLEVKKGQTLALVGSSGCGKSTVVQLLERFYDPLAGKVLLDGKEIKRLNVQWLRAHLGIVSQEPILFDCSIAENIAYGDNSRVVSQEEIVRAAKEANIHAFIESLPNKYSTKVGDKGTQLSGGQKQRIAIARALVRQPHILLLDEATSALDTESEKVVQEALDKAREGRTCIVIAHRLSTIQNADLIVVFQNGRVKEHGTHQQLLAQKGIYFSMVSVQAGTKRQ

Regarding `C#CC1(O)CC[C@H]2[C@@H]3CCC4=CCCC[C@@H]4[C@H]3CC[C@@]21C` (stereo not given in full), the fluorescence slope change in assay [1] is 88.5% (active). Besides, the parasite load remaining in assay [2] is 25.2% (inactive) and 119% (inactive). Besides, in [2], the viability was 48.4% and 91.7%. Also, the nuclear beta-catenin stimulation is 0.9% (inactive) in assay [3] (at 10 µM) and 0.1% in assay [3] (stimulation, at 2 µM). In addition, in [4], the insulin secretion stimulation was 16.9% (inactive). Besides, the viability decrease in assay [5] was 110% (active). Moreover, the tube area decrease in assay [6] was 14.7% (inactive). Further, the GLP1 secretion stimulation in assay [7] is 20.3% (active). In addition, in assay [8], the inhibition of viability is 113% (active). Besides, the viability decrease (inhibition) in [9] is 132% (active); in assay [10], 102% (active). Also, the fold change in [11] (setting [17]) was 0.949 (inactive); in [11] (setting [18]), 1.31. For the same molecule, the cell count in assay [11] (setting [19]) was 8290; in assay [11] (setting [20]), 8740. The z-score in assay [12] (setting [21]) is 0.595 (inactive); in assay [12] (setting [22]), 0.485. For the same molecule, in assay [13], the luciferase signal was 80 AU (inactive).

As to `CC1(C)[C@@H](OC(=O)CCC(=O)O)CC[C@]2(C)[C@H]3C(=O)C=C4[C@@H]5C[C@@](C)(C(=O)O)CC[C@]5(C)CC[C@@]4(C)[C@]3(C)CC[C@@H]12`, in [1], the fluorescence slope change was 123% (active). Moreover, the survival in [14] was 4.33 (inactive). Further, the parasite load remaining in assay [2] was 77.3% (inactive). Further, the viability in [2] stood at 94.7%. The nuclear beta-catenin stimulation in [3] (at 10 µM) was 4.8% (inactive); in [3] (stimulation, at 2 µM), 1.3%. Further, in [4], the insulin secretion stimulation was -1% (inactive). Besides, in [5], the viability decrease was 50.3% (active). In addition, the tube area decrease in [6] is 15.3% (inactive). In assay [7], the GLP1 secretion stimulation was 2.7% (inactive). Also, the inhibition of viability in [8] was 43.6% (inactive). The results for the viability decrease (inhibition) in assay [9] and in [10] were 15.1% (inactive) and 35.6% (inactive), respectively. For the same molecule, the values for the fold change in assay [11] (setting [17]) and in assay [11] (setting [18]) were 0.87 (inactive) and 1.72, respectively. In addition, the results for the cell count in [11] (setting [19]) and in assay [11] (setting [20]) were 9330 and 10700, respectively. Besides, the z-score is 0.704 (inactive) in assay [12] (setting [21]) and 0.0878 in [12] (setting [22]). Further, in [15], the remaining NAD was 10 nM (inactive). The luciferase signal in assay [13] is 60 AU (inactive).

`CCN[C@H]1CN(CCCOC)S(=O)(=O)c2sc(S(N)(=O)=O)cc21`: the survival in [14] is 9.25 (inactive). The parasite load remaining in assay [2] is 113% (inactive) and 65.9% (inactive). Also, the viability in assay [2] was 109% and 72.4%. Moreover, the nuclear beta-catenin stimulation is 1.3% (inactive) in [3] (at 10 µM) and 1.1% in assay [3] (stimulation, at 2 µM). For the same molecule, the insulin secretion stimulation in assay [4] was 3.9% (inactive). Moreover, in assay [5], the viability decrease was -7.1% (inactive). Moreover, in assay [6], the tube area decrease is -15% (inactive). For the same molecule, the GLP1 secretion stimulation in assay [7] was 0.6% (inactive). The inhibition of viability in assay [8] was 6.4% (inactive). Moreover, the viability decrease (inhibition) in [9] is 7.5% (inactive); in assay [10], 14.9% (inactive). Further, the fold change is 0.831 (inactive) in assay [11] (setting [17]) and 1.12 in [11] (setting [18]). Further, the results for the cell count in [11] (setting [19]) and in assay [11] (setting [20]) were 8040 and 9670, respectively. The z-score is 0.333 (inactive) in assay [12] (setting [21]) and 0.0327 in assay [12] (setting [22]). For the same molecule, the remaining NAD in assay [15] is 10 nM (inactive).

As for `COc1ccc(C=CC(=O)Nc2ccccc2C(=O)O)cc1OC`, the nuclear beta-catenin stimulation in [3] (at 10 µM) is -1.3% (inactive); in assay [3] (stimulation, at 2 µM), 2.1%. Besides, in [4], the insulin secretion stimulation was 0.9% (inactive). For the same molecule, the viability decrease in assay [5] is 4.3% (inactive). Besides, in [6], the tube area decrease is -1.3% (inactive). Moreover, the GLP1 secretion stimulation in [7] is -5.7% (inactive). For the same molecule, the inhibition of viability in assay [8] was -5.8% (inactive). The viability decrease (inhibition) in assay [9] is 4.8% (inactive); in assay [10] it was -29.2% (inactive). For the same molecule, the fold change in [11] (setting [17]) is 0.906 (inactive) and 0.975 (inactive); in assay [11] (setting [18]), 1.48 and 0.856. In addition, the cell count in assay [11] (setting [19]) is 9440 and 8000; in assay [11] (setting [20]), 10400 and 8210. Moreover, the z-score in assay [12] (setting [21]) is -0.386 (inactive); in assay [12] (setting [22]) it was 0.573; in [16], 0.955 (inactive).
